Screening data (PubChem BioAssay)
Shiga toxin inh – blocks Shiga toxin action in Vero cells; Vero cells, Shiga toxin protein synthesis inhibition reporter; inhibition, % at 38.7 µM; 290,000 compounds, 9.2% hits; AID 2315; in the data active = inhibition mostly above about 28%, no sharp cut-off; inactive = mostly below about 43%; also: 0% is about no effect
Tb PYK inh – blocks Trypanosoma brucei pyruvate kinase. Q57TT1. TbPYK enzyme, Kinase-Glo Plus ATP luminescence, 45 min. Potency, µM (series often up to 76.8 µM), for inactives: at the highest dose activity, negative = inhibition, most hits filed as inhibitors. 410,000 compounds, 0.12% hits; also: potency is read from the fitted curve at half-maximal effect; % is scaled to controls: 0 for no effect and ±100 for the full control effect; nearly all actives have a fitted effect of over 50% in size
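Luminescence from Kinase-Glo Plus, added after a 45-minute room-temperature reaction, served as the end-point read-out. The enzyme and substrate were preincubated with compound before ADP (130 uM final) initiated turnover. Concentration-effect curves came from normalized qHTS data.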
FBPA Giardia inh – blocks Giardia fructose-bisphosphate aldolase activity | 290,000 compounds, 0.71% hits | A8B2U2 | AID 2451 | Potency, µM (doses to about 59.6 µM), without a hit: at the top dose activity, negative = inhibition, most hits filed as inhibitors | purified Giardia FBPA; also: potency is read from the fitted curve at half-maximal effect; % is scaled to controls: 0 for no effect and ±100 for the full control effect; nearly all actives have a fitted effect of over 55% in size
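40 nM FBPA preincubated 10 min at RT with compound (up to 57.5 uM final), then substrate plus GAPDH/TPI/NAD/arsenate coupling and diaphorase/resazurin added. Fluorescence read after 20 min at RT, 525/598 nm.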
LmPK inhibitor – inhibitors of Leishmania mexicana pyruvate kinase; Q27686; purified LmPK, Kinase-Glo ATP luminescence, 1 h; Potency, µM (highest dose often 57.5 µM), for inactives: at the top dose activity change, negative = inhibition, most hits filed as inhibitors; 290,000 compounds, 0.37% hits; also: potency is read from the fitted curve at half-maximal effect; % is scaled to controls: 0 for no effect and ±100 for the full control effect
Target sequence (Q27686 whole entry, looked up): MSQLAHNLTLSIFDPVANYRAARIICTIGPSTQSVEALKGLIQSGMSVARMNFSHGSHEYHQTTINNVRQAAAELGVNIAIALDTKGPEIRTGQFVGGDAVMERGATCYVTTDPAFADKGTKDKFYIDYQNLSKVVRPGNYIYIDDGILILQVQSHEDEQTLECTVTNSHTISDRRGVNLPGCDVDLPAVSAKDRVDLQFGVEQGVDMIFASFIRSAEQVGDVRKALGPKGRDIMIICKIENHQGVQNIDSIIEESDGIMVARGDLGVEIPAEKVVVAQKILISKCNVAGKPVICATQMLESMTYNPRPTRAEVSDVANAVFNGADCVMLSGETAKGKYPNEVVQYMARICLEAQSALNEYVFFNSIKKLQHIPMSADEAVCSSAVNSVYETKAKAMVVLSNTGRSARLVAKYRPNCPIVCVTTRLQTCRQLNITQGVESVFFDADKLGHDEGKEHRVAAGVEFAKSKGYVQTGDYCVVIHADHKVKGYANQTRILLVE
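Kinase-Glo luminescence read after 1 h RT reaction of 0.1 nM LmPK with 0.5 mM PEP and 0.1 mM ADP. Activity scaled between uninhibited and enzyme-free controls.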
RE007 growth inh – less growth of the S. pombe RE007 Vpr strain; S. pombe RE007 Vpr strain, BacTiter-Glo ATP luminescence, 24 h; Potency, µM (top dose mostly 92.2 µM), for the others: top-dose activity change, negative = less growth, actives largely listed as inhibitors; 360,000 compounds, 0.21% hits; AID 651644; active = well fitted falling curve with a large enough effect; inconclusive = small, poorly fitted or top-dose-only effect; inactive = no such curve, though single readings can be large or run the other way; also: potency is read from the fitted curve at half-maximal effect; % is scaled to controls: 0 for no effect and ±100 for the full control effect; nearly all actives have a fitted effect of over 50% in size
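Fission yeast RE007 carrying one integrated HIV-1 vpr copy, seeded at OD 0.01 in PMG+AL medium with 23 nL pinned compound. Grown 24 h at 30 degrees; viability read by BacTiter-Glo luminescence after 5 min.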
Cycloheximide cs – counter-screen hit for Shiga toxin inhibitors, cycloheximide. max response, %. 300,000 compounds, 12% hits. cell reporter, cycloheximide protein synthesis inhibition counterscreen; in the data active = max response mostly above about 13%, no sharp cut-off; inactive = mostly below about 14%; also: read at 38.3 µM for the half of the compounds with a filed dose; 0% is about no effect
Starred values were filed as active, the others as inactive; ? = inconclusive; / = not tested or not shown; [ ] = dose if it differs, or a comment. Only a selection was taken, and hits are over-represented in it overall. Unless noted, calls follow the shape of the dose curve; as a rule, active = well fitted curve in the direction sought with a large enough effect; inconclusive = small, poorly fitted or top-dose-only effect, or another doubt; inactive = no such curve, though single readings can be large; an effect the other way counts as inactive or inconclusive.

SMILES	Shiga toxin inh	Tb PYK inh	FBPA Giardia inh	LmPK inhibitor	RE007 growth inh	Cycloheximide cs
O=C(O)c1ccc2c(c1)C(=O)N([C@]1(C(=O)O)C[C@H]1c1ccccc1)C2=O	-1	/	3%	/	/	-4
CCOC(=O)COc1ccc(/C=C2\NC(=S)N(CC)C2=O)cc1	10	-8%	-21%	1%	3%	-3
CC(C)/C=C1\CC/C(=C\c2cccnc2)C1=O	124*	-4%	-11%	1%	-11%	78*
CS(=O)(=O)n1nc(-c2ccc(Cl)cc2)nc1SCc1ccccc1	73*	-1%	0%	1%	?	39*
Cc1nn2c(=O)cc(COC(=O)c3cccc(NC(=O)c4ccc(F)cc4)c3)nc2s1	/	3%	/	/	/	/
O=C(Nc1cccc2cccnc12)c1ccccc1Br	/	1%	/	/	-26%	/
CCOC(=O)c1csc(COc2ccc(OC)cc2)n1	122*	3%	8%	5%	-3%	61*
CNC(=O)COc1ccc(NC(=O)CCn2nc(-c3ccc(C)cc3)c3ccccc3c2=O)cc1	/	-9%	/	/	/	/
COCCCNC(=O)CC(c1cc(OC)c(OC)c(OC)c1)N1Cc2ccccc2C1=O (stereo not drawn)	/	4%	/	/	/	/
Cc1ccc(N2CCn3c2nc2c3c(=O)n(Cc3cccc(Cl)c3)c(=O)n2C)cc1C	/	2%	/	/	/	/
CCCNC(=O)CS(=O)(=O)c1ccccc1	16	-3%	-7%	0%	2%	10*
O=C(CSc1nnc(NC(=O)c2ccccc2[N+](=O)[O-])s1)NCC1CCCO1 (stereo not drawn)	40	-6%	/	0%	-1%	4
COC(=O)c1ccc(NC(=O)Nc2cccc(F)c2)cc1	86*	-6%	-2%	1%	-4%	54*
CCN(c1ccccc1)S(=O)(=O)c1ccc(C(=O)Nc2nnc(COC)o2)cc1	-39	-2%	?	-1%	9%	-7
CCCCCc1ccc(-c2cn(CCCOCc3ccccc3)nn2)cc1	-3	2%	7%	-1%	2%	-2
CCCNC(=O)c1ccc(-c2nc3ccccc3s2)s1	28	0%	1%	?	?	48*
CCOC(=O)Cc1ccc(NC(=O)c2cccc([N+](=O)[O-])c2)cc1	62*	-5%	-9%	-15%	6%	21*
Cc1c(Cl)cccc1-n1c(SCC(=O)NCc2ccccc2)nc2n[nH]c(C)c2c1=N	/	-3%	/	/	/	/
CCOC(=O)c1csc(COc2ccccc2Cl)n1	52*	-7%	1%	-4%	-6%	32*
COc1ccc(-c2nc3scc(CCNS(=O)(=O)c4ccc(F)cc4C)n3n2)cc1	/	3%	/	/	/	/
Cc1cccc(OCCn2cc(/C=N/NC(=O)c3ccncc3)c3ccccc32)c1	28*	-27%	-1%	3%	112%	11*
O=C(N/N=C/c1ccc([N+](=O)[O-])o1)c1cc(-c2cccc(Br)c2)nc2ccccc12	-4	2%	-11%	7%	13%	-2
O=C1c2cc(O)cc(O)c2OC[C@@H]1c1ccc(O)c(O)c1	-7	/	-15%	/	/	-4
O=C(Nc1cccc2ccccc12)OCc1cncs1	32*	0%	0%	-5%	3%	24*
COc1ccc(-n2c(=O)c(-c3ccccc3)nc3cnc(N4CCOCC4)nc32)cc1	/	/	-6%	/	/	/
SMILES	Shiga toxin inh	Tb PYK inh	FBPA Giardia inh	LmPK inhibitor	RE007 growth inh	Cycloheximide cs
Cc1ccc(-c2nc3ncccc3o2)cc1NC(=O)c1ccc(-c2ccc(Cl)cc2)o1	/	1%	/	/	/	/
O=C(CCc1nnc(CCCCc2ccccc2)o1)N(CCO)Cc1ccccc1	1	1%	0%	10%	2%	-2
C/C(=N\Nc1ccccc1[N+](=O)[O-])c1ccccc1O	90*	0%	-1%	-5%	2%	41*
CCN(c1ccc(C)cc1)S(=O)(=O)c1nnc(NC(=O)C2CCCCC2)s1	/	-6%	/	/	/	/
Cc1ccc(NC(=O)N2CCN(c3nnc(C)c4c(C)n(-c5ccccc5)nc34)CC2)cc1Cl	/	4%	/	/	/	/
Cc1ccc(-n2ncc3c(NCCc4ccccc4)ncnc32)cc1	/	-3%	/	/	/	/
NC(=O)c1ccccc1NC(=O)C1CCCN(c2ncnc3onc(-c4ccc(F)cc4)c23)C1 (stereo not drawn)	/	3%	/	/	/	/
O=C(Nc1ccc(CN2CCCCC2)cc1)c1sc2ccccc2c1Cl	37	1%	-5%	7%	-2%	23*
CCn1nc(C)cc1C(=O)N1CCc2c([nH]c3ccccc23)C1c1cc(F)ccc1F (stereo not drawn)	82*	3%	-3%	-3%	-6%	55*
COc1cccc(-c2nc(NCc3cccnc3)c3ccccc3n2)c1O	37	-5%	21%	-3%	7%	19*
CCOC(=O)c1c(N)sc(C(=O)Nc2ccc3c(c2)OCO3)c1C	11	-20%	0%	5µM*	?	11
COc1ccc(NC(=O)CCCN2C(=O)C3CC=CCC3C2=O)cc1 (stereo not drawn)	40*	-4%	4%	1%	-2%	24*
COCC(=O)Nc1c(C(=O)Nc2ccc3c(c2)OCCO3)oc2ccccc12	93*	4%	-17%	16%	-9%	36*
CC(/C=N/NC(=O)c1sc(N)nc1C)=C\c1ccccc1	56*	-1%	5%	-1%	8%	44*
COc1cc(NC(=O)CC2C(=O)N(c3cccc(C)c3)C(=O)N2Cc2cccs2)cc(OC)c1 (stereo not drawn)	/	-2%	/	/	/	/
CCOC(=O)N/N=C/C=C/c1ccccc1[N+](=O)[O-]	73*	4%	-3%	-5%	12%	22*
Cc1ccc(C(=O)NCc2nc3ccccc3[nH]2)o1	97*	0%	-11%	-7%	-10%	34*
Cc1cc(C)c2c(CC(=O)Nc3nccs3)coc2c1	11	-3%	-2%	8%	41%	20*
CCCCn1cc[n+](C)c1	5	/	-1%	/	/	-6
COc1cc2[nH]c(=O)n(Cc3ccc(C(=O)N4CCN(c5cccc(C)c5C)CC4)cc3)c(=O)c2cc1OC	/	-18%	/	/	/	/
